Screening data from PubChem BioAssay.
L3MBTL1 inh = qHTS Assay for the Inhibitors of L3MBTL1; Potency, µM (doses to about 57.1 µM), without a hit: at the top dose activity, negative = inhibition, actives largely listed as inhibitors; AID 485360, 2010; AlphaScreen L3MBTL1–H3K9me1 peptide binding; actives 0.66% (n = 230,000); Lethal(3)malignant brain tumor-like protein 1 (Homo sapiens), Q9Y468; also: % is scaled to controls: 0 for no effect and ±100 for the full control effect; nearly all actives have a fitted effect of over 60% in size
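AlphaScreen assay: L3MBTL1 (50 nM final) was preincubated 30 min at room temperature with biotinylated H3(1-15)K9me1 peptide (75 nM final), then 30 min with library compounds; streptavidin donor and nickel chelate acceptor beads (10 ug/mL final) added, 30 min dark.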
HP1b binding inh = HTS for Inhibitors of HP1-beta Chromodomain Interactions with Methylated Histone Tails | AlphaScreen HP1-beta / biotin-H3K9me3 peptide binding | actives 0.56% (n = 390,000) | Potency, µM (titrated, usually from 114 µM), for the others: at the top dose activity change, negative = inhibition, most hits filed as inhibitors; also: nearly all actives have a fitted effect of over 70% in size
Target sequence (P83916 whole entry, looked up): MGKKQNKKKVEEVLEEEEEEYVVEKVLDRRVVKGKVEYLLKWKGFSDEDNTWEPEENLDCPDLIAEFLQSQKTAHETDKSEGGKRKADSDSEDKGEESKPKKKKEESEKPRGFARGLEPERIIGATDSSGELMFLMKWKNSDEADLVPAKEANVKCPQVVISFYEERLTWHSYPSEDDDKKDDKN
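Compound inhibition of the preformed complex between 50 nM HP1-beta and 50 nM biotinylated H3K9me3 peptide was read by AlphaScreen. Buffer was PBS pH 7.4 with 0.01% Tween-20. Incubations ran 30 min at room temperature, with 10 ug/mL donor/acceptor beads.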
JMJD2A Tudor = qHTS Assay for Inhibitors of JMJD2A-Tudor Domain; actives 4.4% (n = 390,000); AlphaScreen JMJD2A-Tudor / H3K4me3 peptide binding; Potency, µM (highest dose often 114 µM), without a hit: at the highest dose activity change, negative = inhibition, most hits filed as inhibitors; AID 504339, 2011; Lysine-specific demethylase 4A (Homo sapiens), O75164; also: % is scaled to controls: 0 for no effect and ±100 for the full control effect; nearly all actives have a fitted effect of over 50% in size
G9a block = qHTS Assay for Inhibitors of Histone Lysine Methyltransferase G9a; Histone-lysine N-methyltransferase EHMT2 (Homo sapiens), Q96KQ7; G9a H3K9 monomethylation, AlphaScreen, 2 h; actives 8.8% (n = 350,000); Potency, µM (highest dose often 102 µM), without a hit: at the highest dose activity, negative = inhibition, most hits filed as inhibitors; also: % is scaled to controls: 0 for no effect and ±100 for the full control effect; nearly all actives have a fitted effect of over 75% in size
Target sequence (Q96KQ7 913-1193 limits assumed): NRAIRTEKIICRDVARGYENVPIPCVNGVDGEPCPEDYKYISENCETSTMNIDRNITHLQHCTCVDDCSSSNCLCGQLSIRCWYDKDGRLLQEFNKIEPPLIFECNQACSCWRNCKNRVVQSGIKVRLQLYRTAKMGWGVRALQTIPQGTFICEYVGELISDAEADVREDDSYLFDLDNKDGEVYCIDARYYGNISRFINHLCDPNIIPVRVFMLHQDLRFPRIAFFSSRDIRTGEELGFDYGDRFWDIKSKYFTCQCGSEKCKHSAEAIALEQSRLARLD
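AlphaScreen read-out: biotin-H3K9 peptide (500 nM) methylation by 20 nM enzyme with 20 uM SAM, 2 h at room temperature after 15 min compound preincubation; anti-monomethyl H3K9 antibody plus donor/acceptor beads, 10 min dark.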
BAZ2B block = qHTS Assay for Inhibitors of BAZ2B; Bromodomain adjacent to zinc finger domain protein 2B (Homo sapiens), Q9UIF8; AlphaScreen BAZ2B-H3K14Ac peptide displacement; Potency, µM (top dose mostly 114 µM), inactives show at the highest dose activity change, negative = inhibition, hits mostly inhibitors; actives 4.4% (n = 360,000); also: % is scaled to controls: 0 for no effect and ±100 for the full control effect; nearly all actives have a fitted effect of over 60% in size
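AlphaScreen luminescence quantifies BAZ2B engagement of H3K14Ac peptide; the protein and biotinylated peptide are both at 50 nM final, buffer PBS pH 7.4 with 0.01% Tween-20, all steps at room temperature.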
* = called active by the depositor; ? = inconclusive; / = no result shown; ! = not active in a repeat; [ ] = dose if it differs, or a comment. The list is not random: actives were taken first. Their share in the collection is about 11%. Calls follow the shape of the dose curve; as a rule, active = well fitted inhibition curve with a large enough effect; inconclusive = small, poorly fitted or top-dose-only effect; inactive = no such curve, though single readings can be large or run the other way. Potency is read from the fitted curve at half-maximal effect.

SMILES | L3MBTL1 inh | HP1b binding inh | JMJD2A Tudor | G9a block | BAZ2B block
CCN(CC)C(=O)c1sc2c(c1C)c(=O)n(CCc1ccccc1)c(=O)n2Cc1ccc(F)cc1Cl | / | 32% | -32% | -4%[59 µM] | -1%
CC(=O)/C=C1/C(=O)Nc2ccccc21 | / | 16% | -26% | 11µM* | 1%
COCCN(C(=O)CSc1nnc(-c2ccc(C)c(C)c2)o1)c1c(N)n(CC(C)C)c(=O)[nH]c1=O | 5% | -3% | -11% | 79µM* | -3%
CC(C)c1ccc(C2c3c(oc4ccc(Cl)cc4c3=O)C(=O)N2CCCN2CCOCC2)cc1 (stereo unspecified) | / | 19% | -14% | -41%[59 µM] | ?
Cc1nnc(NC(=O)CC(NC(=O)C(F)(F)F)c2ccccc2)s1 (stereo unspecified) | 3% | -1% | -17% | 40µM* | -3%
Cn1cc(S(=O)(=O)N2CCOCC2)cc1C(=O)Nc1ccc(Cl)c(C(F)(F)F)c1 | / | 28% | -10% | -2%[59 µM] | 1%
CCOc1ccc(-c2c(C(=O)N/N=C/C3CC=CCC3)nnn2-c2nonc2N)cc1 (stereo unspecified) | / | 51% | -21% | 6% | 79µM*
CS(=O)(=O)N1CCC2(CCN(c3ccccn3)CC2)CC1 | / | / | / | 3%[12.7 µM] | /
COc1ccc(NC(=O)CNC(c2ccccc2)c2ccccc2)cc1 | 3% | ? | 20µM* | / | 79µM*
C=CCn1cc(/C=N/Nc2nc3ccccc3[nH]2)c2ccccc21 | -21% | ? | 40µM* | 50µM* | 40µM*
COc1ccccc1CNC(=O)Cc1ccccc1 | 6% | 47% | -1% | ? | 2%
O=C(O)c1cc(-c2ccccc2)n(-c2ccccc2C(=O)O)n1 | 22% | -4% | 28µM* | ? | 12%
Cc1c(C(=O)OCC(=O)NCC2CCCO2)cccc1[N+](=O)[O-] (stereo unspecified) | -7% | 15%[57 µM] | -8% | -3% | -10%
Fc1ccccc1-n1cn[nH]c1=S | 3% | 30% | 28µM* | 10µM* | -10%
Cc1ccc(NP(=O)(c2ccc(N(C)C)cc2NC(=O)c2cccs2)N2CCOCC2)cc1Cl (stereo unspecified) | -15% | -5% | ? | 79µM* | -36%
O=[N+]([O-])c1ccccc1/C=N/n1c(-c2cccnc2)n[nH]c1=S | 9% | 9% | 2.2µM* | 2.5µM* | -27%
CCN(CCCNC(=O)c1nn(-c2ccc(OC)c(Cl)c2)c(=O)c2c1c1ccccc1n2C)c1ccccc1 | / | 13% | -21% | 1%[59 µM] | /
O=C1CC(SCc2nc3ccccc3[nH]2)C(=O)N1c1ccc(F)c(Cl)c1 (stereo unspecified) | / | 62% | 3% | 40µM* | ?
Cc1ccccc1S(=O)(=O)N1CCN(c2nc(-c3cccs3)nc3ccccc23)CC1 | / | 33% | -5% | / | /
CCC(Sc1nc2cc(OC)c(OC)cc2c(=O)n1CCc1ccc(Cl)cc1)C(=O)NCCOC (stereo unspecified) | / | -7% | -13% | 13%[59 µM] | 2%
Cc1cc(Cl)ccc1-n1c(-c2cccnc2)n[nH]c1=S | -17% | 44% | 28µM* | 10µM* | 4%
COc1ccc(OC)c(NC(=O)C2CCCN2C(=O)OCc2ccccc2)c1 (stereo unspecified) | -4% | 18% | -5% | 5%[59 µM] | 9%
CC1CCc2[nH]c3ccc(C(=O)NCC4CCCO4)cc3c2C1 (stereo unspecified) | -14% | ? | ? | 45µM* | -38%
CC(C)c1ccc(NC(=O)c2csnn2)cc1 | / | 9% | -16% | -14%[12.7 µM] | -27%
CCOC(=O)c1c(-c2ccc(C)o2)csc1NC(=S)NC(=O)c1ccccc1Br | -5% | ? | ? | 32µM* | -10%
SMILES | L3MBTL1 inh | HP1b binding inh | JMJD2A Tudor | G9a block | BAZ2B block
CCOC(=O)N1CCN(C(=O)c2ccc3c(=O)n(CC4CCCO4)c(=S)[nH]c3c2)CC1 (stereo unspecified) | 0% | 62% | 50µM* | 40µM* | -26%
CCNS(=O)(=O)c1ccc(NC(=O)c2ccc(Cn3cc([N+](=O)[O-])cn3)o2)cc1 | / | 1% | -10% | 50µM* | 16%
COc1cccc(N=Nc2c(=O)[nH]n3c(=O)c4c([nH]c23)CCC4)c1 | ? | ? | 50µM* | ? | 45µM*
O=C(C[n+]1cccc(C(=O)N/N=C/c2cccc([N+](=O)[O-])c2)c1)c1ccccc1 | -6% | 21% | -32% | 50µM* | -7%
COc1cccc(N2CCN(C(=O)c3cnc4c(-c5ccc(F)cc5)c(C)nn4c3C)CC2)c1 | / | -4% | -29% | -9%[59 µM] | ?
COC(=O)CNC(=O)C1CCCN1C(=O)OC(C)(C)C (stereo unspecified) | / | 28% | -16% | 8%[12.7 µM] | 3%
Cc1ccc(NC(=S)c2ccc(N(C)C)cc2)cc1 | -6% | 38% | -15%[57.1 µM] | -5%[59 µM] | -5%
C=CCNc1ccc(N2C(=O)C3CCC(C)CC3C2=O)cc1[N+](=O)[O-] (stereo unspecified) | ? | / | / | 50µM* | ?
O=c1[nH]nc(SCc2ccccc2)c(=O)[nH]1 | 7% | 26% | -9% | ? | -6%
O=C(O)c1ccccc1-c1ccccc1C(=O)NNc1ccccc1 | 7% | 60% | -15% | 8.9µM* | -5%
Fc1ccc(CN2CCN(c3ncccn3)CC2)c(F)c1 | -1% | -24% | 18µM* | / | 4%
CCOC(=O)c1c(C)[nH]c(C)c1S(=O)(=O)N(C)CC(=O)N1CCN(c2cccc(Cl)c2)CC1 | / | -18% | ? | -37%[59 µM] | -24%
O=C(Cc1cccc2ccccc12)Nc1c(F)cccc1F | / | 50% | -4% | -5%[2.33 µM] | 2%
CCOC(=O)c1cc(COc2cc(Cl)cc(Cl)c2)on1 | / | 49% | 25% | 57% | 2%
Cc1ccc(Nc2ccc(N3CCN(C(=O)c4cccc([N+](=O)[O-])c4)CC3)nn2)cc1 | / | 8% | -29% | -5%[59 µM] | -34%
COc1ccc(C2/C=C\CN(C(=O)c3ccccc3)C(C)C(=O)N2Cc2ccc(F)cc2)cc1 (stereo unspecified) | / | 24% | -19% | / | /
Cc1ccc(C(=O)Nc2c(C(=O)Nc3ccc(C)c(C)c3)sc3nc(C)cc(C)c23)cc1 | / | 19% | -20% | 11%[59 µM] | -7%
Cc1ccccc1NC(=O)c1ccc2c(O)c(S(=O)(=O)c3ccccc3)c(=O)[nH]c2c1 | / | 42% | 1% | 50µM*! | ?
Cc1cc(C)n2[nH]c(=O)c(N=Nc3ccc(S(N)(=O)=O)cc3)c2n1 | -3% | 23% | ? | -43% | -22%
Cc1ccc(-n2c(C)cc(C(=O)OCC(=O)N(CC(C)C)C3CCS(=O)(=O)C3)c2C)cc1 (stereo unspecified) | -22% | -1% | ? | ? | ?
Cc1ccc(NS(=O)(=O)c2ccc3c(c2)N(C)C(=O)CO3)cc1C | / | / | -3% | / | /
